The subject of the experiment is Drosophila S2 cl14 SmoIP sensor cells. Put plainly: normalized SmoIP GFP fluorescence (untreated unstimulated = 0%, untreated Hh-stimulated = 100%); higher = more Smo activation sensor fluorescence. The conditions noted are these: compound concentration: 2 uM, 24 h.
Setting [1] is: stimulation: mock conditioned medium (-Hh).
Setting [2] is: stimulation: Hh conditioned medium (+Hh).

Structures can show the parent of a compound that is named as a salt.
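Also: flow cytometry read-out as median GFP intensity of gated cells, compounds added 30 min before Hh-conditioned or mock medium, mock-treated cells serving as unstimulated baseline.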

On to `CC(C)(C)c1cc(C=C(C#N)C#N)cc(Br)c1O` [ag-1024-tyrphostin], for which the “normalized SmoIP GFP fluorescence” value under setting [1] amounted to 14.2%.
For the compound `C[C@@H]1O[C@@H](O[C@H]2C[C@@H](O)[C@]3(CO)[C@H]4[C@H](O)C[C@]5(C)[C@@H](C6=CC(=O)OC6)CC[C@]5(O)[C@@H]4CC[C@]3(O)C2)[C@H](O)[C@H](O)[C@H]1O` [ouabain], the “normalized SmoIP GFP fluorescence” value runs as follows: under setting [2], 102%; under setting [1], -2.08%.
As to `Fc1cc(F)c2c(c1)[C@H]1C=CC[C@H]1C(c1cccnc1)N2` (some centres undefined) [golgicide-a], the “normalized SmoIP GFP fluorescence” value by setting is: under setting [2], 101%; under setting [1], -5.15%.
The corresponding values for `CNCC(O)c1ccc(O)cc1` (centres undefined) [synephrine-hcl] are 140% and -9.85%.
The corresponding values for `C=C1C[C@@H]2[C@H](CC[C@]3(C)C(=O)CC[C@@H]23)[C@@]2(C)C=CC(=O)C=C12` [Exemestane] are 115% and -5.01%.
On to `Cc1cccc(C)c1NC(=O)CN1CCCC1=O` [Nefiracetam(Translon)], for which the “normalized SmoIP GFP fluorescence” value under setting [2] is 138% and the “normalized SmoIP GFP fluorescence” value under setting [1] is -10.8%.
As for `CN1CCCCC1Cn1cc(C(=O)c2cc([N+](=O)[O-])ccc2I)c2ccccc21` (centres undefined), the “normalized SmoIP GFP fluorescence” value under setting [1] was found to be 32.3%.
With `Cn1cc(C2=C(c3cn(C4CCN(Cc5ccccn5)CC4)c4ccccc34)C(=O)NC2=O)c2ccccc21` [Enzastaurin], the “normalized SmoIP GFP fluorescence” value under setting [2] stood at 135% and the “normalized SmoIP GFP fluorescence” value under setting [1] turned out to be 38.2%.
The corresponding values for `C[C@]12CC[C@H](O)CC1=CC[C@@H]1[C@@H]2CC[C@]2(C)C(=O)CC[C@@H]12` [Dehydroepiandrosterone(DHEA)] are 134% and -12.4%.
In the same order, the values of `O=c1[nH]c2ccc(Cl)cc2c(N[C@@H]2CN3CCC2CC3)c1-c1nc2ccccc2[nH]1` [chir-124] are 253% and 23.9%.
In the same order, the values of `N[C@@H]1C[C@H]1c1ccccc1` [tranylcypromine-2-pcpa-hcl] are 109% and -1.34%.
For `COc1ccc(C(CN(C)C)C2(O)CCCCC2)cc1` (centres undefined) [Venlafaxine-hydrochloride], the “normalized SmoIP GFP fluorescence” value under setting [1] was -2.42%.
Take `CC(=O)Nc1ccc(OC[C@](C)(O)C(=O)Nc2ccc([N+](=O)[O-])c(C(F)(F)F)c2)cc1` [Andarine]: the “normalized SmoIP GFP fluorescence” value under setting [2] was found to be 107% and the “normalized SmoIP GFP fluorescence” value under setting [1] stood at 0.274%.
For the compound `CCN(CC)C(=O)c1ccc(C2=CC3(CCNCC3)Oc3cccc(O)c32)cc1`, the “normalized SmoIP GFP fluorescence” value under setting [2] was 99.7% and the “normalized SmoIP GFP fluorescence” value under setting [1] worked out at 2.11%.
In the same order, the values of `Cc1cc(SCc2sc(-c3ccc(C(F)(F)F)c(F)c3)nc2C)ccc1OCC(=O)O` are 106% and -1.74%.
Consider `C#C[C@]1(O)C=C[C@H]2[C@@H]3CCC4=CC(=O)CC[C@@H]4[C@H]3CC[C@@]21CC` [Gestodene], for which the “normalized SmoIP GFP fluorescence” value under setting [1] was 5.45%.
As for `O=C(O[C@H]1C[N+]2(CCCOc3ccccc3)CCC1CC2)C(O)(c1cccs1)c1cccs1` [aclidinium-bromide], the “normalized SmoIP GFP fluorescence” value is, setting by setting: under setting [2], 97.3%; under setting [1], -4.58%.
In the same order, the values of `COC[C@H]1OC(=O)c2coc3c2[C@@]1(C)C1=C(C3=O)[C@@H]2CCC(=O)[C@@]2(C)C[C@H]1OC(C)=O` [wortmannin] are 73.6% and 9.08%.
In the same order, the values of `CCC(COC(=O)c1cc(OC)c(OC)c(OC)c1)(c1ccccc1)N(C)C` (centres undefined) [trimebutine] are 111% and -15.8%.
The corresponding values for `CN1[C@@H]2CC(O)C[C@H]1[C@@H]1O[C@@H]12` (some centres undefined) [scopine] are 142% and -12%.
Turning to `CCc1c(C(=O)C(N)=O)c2c(OCC(=O)O)cccc2n1Cc1ccccc1`, the “normalized SmoIP GFP fluorescence” value under setting [1] is 4.26%.
In the case of `CCCN1C[C@H](CSC)C[C@@H]2c3cccc4[nH]cc(c34)C[C@H]21` [Pergolide-mesylate], the “normalized SmoIP GFP fluorescence” value is, setting by setting: under setting [2], 119%; under setting [1], -0.889%.
The corresponding values for `C=CC[C@]1(O)CC[C@H]2[C@@H]3CCC4=CC(=O)CCC4=C3C=C[C@@]21C` [altrenogest] are 109% and -1.23%.
For the compound `CN1CCC(c2c[nH]c3ccc(O)cc23)CC1`, the “normalized SmoIP GFP fluorescence” value runs as follows: under setting [2], 111%; under setting [1], -2.82%.
In the same order, the values of `CCCN1CCOC2c3cc(O)ccc3OCC21` (centres undefined) are 113% and -13.6%.
The corresponding values for `C[C@]12N[C@H](Cc3ccccc31)c1ccccc12` [mk-801-maleate] are 103% and -3.16%.
The corresponding values for `CC[C@@]1(O)C(=O)OCc2c1cc1n(c2=O)Cc2cc3ccccc3nc2-1` [Camptothecine] are 33.6% and 2.64%.
Turning to `C[C@H]1CNCCc2ccc(Cl)cc21` [lorcaserin-hcl], the “normalized SmoIP GFP fluorescence” value was 99.3% under setting [2] and -2.48% under setting [1].
The corresponding values for `CN1[C@@H]2C[C@@H](OC(=O)[C@H](CO)c3ccccc3)C[C@H]1[C@@H]1O[C@@H]12` [Scopolamine-hydrobromide] are 113% and -17.7%.
In the same order, the values of `Cc1ccccc1-n1c(Cn2ncc3c(N)ncnc32)nc2cccc(C)c2c1=O` are 115% and -6.79%.
The corresponding values for `CN1c2ccccc2C(NCCCCCCC(=O)O)c2ccc(Cl)cc2S1(=O)=O` (centres undefined) [Tianeptine-sodium-salt] are 110% and 0.274%.
Regarding `Cc1cccc(C(C)c2c[nH]cn2)c1C` (centres undefined) [medetomidine-hcl], the “normalized SmoIP GFP fluorescence” value by setting is: under setting [2], 108%; under setting [1], -1.63%.
